# The supplement of paper PMC10849652
# Of roughly 7,900 targets only a part is listed; those with a hit were picked by preference. About 0.6% of all pairs of compound and target were hits. Values without a mark were called inactive.
# Key:
# Assay in all cases: log2 fold change, soluble protein after heating vs DMSO (PISA); higher = thermal stabilisation; K562 cells, 10 uM, 30 min; active = over 0.2 and 3.5 SD of the protein, either way, in both replicates (recomputed)
# [1] = compound: C1=CC=C(C=C1)[C@H](COC2=CC3=C(C=C2)NC(=O)N3)NC(=O)C4=CC=CN(C4=O)CC5=CC(=C(C=C5)F)F
# In short: (§1)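 Quantification of soluble protein used TMTpro 16plex LC-MS/MS, with channel sums equalised. Samples were the supernatant after 21,000xg for 90 min of pooled aliquots from K562 cells (2×10^6 cells/mL) treated with 10 μM compound for 30 min, heated for 3 min over 48°C-58°C, and extracted in PBS with 0.5% NP-40 at 4°C. Values, from duplicates, describe thermal stability against control samples on a log2 fold-change scale.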
# [2] = compound: CC1=C(SC2=C1C(=N[C@H](C3=NN=C(N32)C)CC(=O)N)C4=CC=C(C=C4)Cl)C
# In short: as §1
# [3] = compound: CC1=C2C(=CC=C1)N=C(N(C2=O)C3=CC=CC=C3C)CN4C=NC5=C(N=CN=C54)N
# In short: as §1
# [4] = compound: Cc1sc2c(c1C)C(c1ccc(Cl)cc1)=N[C@@H](CC(=O)OC(C)(C)C)c1nnc(C)n1-2
# In short: as §1
# [5] = compound: c1ccc([C@@H]2C[C@H]2NC2CCNCC2)cc1
# In short: as §1
# Sequence of UniProt Q14493 (Q14493 whole entry, looked up): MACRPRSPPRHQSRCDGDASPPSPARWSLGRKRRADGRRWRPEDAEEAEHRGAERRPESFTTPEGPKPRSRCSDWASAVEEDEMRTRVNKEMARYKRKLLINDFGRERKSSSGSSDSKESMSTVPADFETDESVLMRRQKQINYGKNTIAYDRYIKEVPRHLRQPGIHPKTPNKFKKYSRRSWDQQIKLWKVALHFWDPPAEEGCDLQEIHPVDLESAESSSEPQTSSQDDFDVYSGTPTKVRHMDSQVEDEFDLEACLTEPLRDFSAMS
# Sequence of UniProt Q5VUM1 (Q5VUM1 whole entry, looked up): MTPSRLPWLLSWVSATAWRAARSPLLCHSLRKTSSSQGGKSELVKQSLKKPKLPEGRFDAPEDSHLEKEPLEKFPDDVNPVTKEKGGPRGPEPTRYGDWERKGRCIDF
# Sequence of UniProt Q96T23 (Q96T23 whole entry, looked up): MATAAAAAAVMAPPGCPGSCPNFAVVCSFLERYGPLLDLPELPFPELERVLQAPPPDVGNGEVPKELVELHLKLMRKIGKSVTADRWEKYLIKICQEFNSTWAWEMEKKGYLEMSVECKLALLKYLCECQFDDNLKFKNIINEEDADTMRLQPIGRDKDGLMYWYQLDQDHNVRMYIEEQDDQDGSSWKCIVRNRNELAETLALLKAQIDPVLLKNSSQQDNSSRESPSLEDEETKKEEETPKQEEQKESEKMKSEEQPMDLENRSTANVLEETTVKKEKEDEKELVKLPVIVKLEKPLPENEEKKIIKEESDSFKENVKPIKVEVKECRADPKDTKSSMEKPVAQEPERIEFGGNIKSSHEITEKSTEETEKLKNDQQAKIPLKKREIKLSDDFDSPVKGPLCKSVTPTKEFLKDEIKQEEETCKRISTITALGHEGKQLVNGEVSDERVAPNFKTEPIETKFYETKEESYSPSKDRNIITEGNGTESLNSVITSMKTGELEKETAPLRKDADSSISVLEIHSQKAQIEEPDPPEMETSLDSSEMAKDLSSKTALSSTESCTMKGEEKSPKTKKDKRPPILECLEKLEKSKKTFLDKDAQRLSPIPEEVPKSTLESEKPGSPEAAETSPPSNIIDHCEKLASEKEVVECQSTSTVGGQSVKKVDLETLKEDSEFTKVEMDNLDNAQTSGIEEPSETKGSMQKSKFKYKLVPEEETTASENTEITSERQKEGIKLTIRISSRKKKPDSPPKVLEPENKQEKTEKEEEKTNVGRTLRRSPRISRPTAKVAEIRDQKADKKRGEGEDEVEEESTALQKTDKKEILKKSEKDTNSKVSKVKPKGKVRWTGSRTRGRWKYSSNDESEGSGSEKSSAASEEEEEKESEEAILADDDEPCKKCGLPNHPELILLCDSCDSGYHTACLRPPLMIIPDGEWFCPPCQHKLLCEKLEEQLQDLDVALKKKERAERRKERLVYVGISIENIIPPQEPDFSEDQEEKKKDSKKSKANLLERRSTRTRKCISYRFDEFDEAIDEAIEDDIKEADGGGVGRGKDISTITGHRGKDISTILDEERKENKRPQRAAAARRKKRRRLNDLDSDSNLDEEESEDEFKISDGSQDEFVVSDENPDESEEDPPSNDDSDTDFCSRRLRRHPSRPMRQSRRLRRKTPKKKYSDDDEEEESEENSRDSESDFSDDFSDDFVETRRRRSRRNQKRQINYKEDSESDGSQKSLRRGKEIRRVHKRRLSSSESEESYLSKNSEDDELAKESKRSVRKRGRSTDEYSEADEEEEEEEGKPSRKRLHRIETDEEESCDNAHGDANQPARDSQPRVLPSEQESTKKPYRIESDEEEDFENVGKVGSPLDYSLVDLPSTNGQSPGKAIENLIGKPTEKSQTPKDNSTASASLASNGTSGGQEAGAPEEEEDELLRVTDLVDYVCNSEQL
# Sequence of UniProt Q86TU7 (Q86TU7 whole entry, looked up): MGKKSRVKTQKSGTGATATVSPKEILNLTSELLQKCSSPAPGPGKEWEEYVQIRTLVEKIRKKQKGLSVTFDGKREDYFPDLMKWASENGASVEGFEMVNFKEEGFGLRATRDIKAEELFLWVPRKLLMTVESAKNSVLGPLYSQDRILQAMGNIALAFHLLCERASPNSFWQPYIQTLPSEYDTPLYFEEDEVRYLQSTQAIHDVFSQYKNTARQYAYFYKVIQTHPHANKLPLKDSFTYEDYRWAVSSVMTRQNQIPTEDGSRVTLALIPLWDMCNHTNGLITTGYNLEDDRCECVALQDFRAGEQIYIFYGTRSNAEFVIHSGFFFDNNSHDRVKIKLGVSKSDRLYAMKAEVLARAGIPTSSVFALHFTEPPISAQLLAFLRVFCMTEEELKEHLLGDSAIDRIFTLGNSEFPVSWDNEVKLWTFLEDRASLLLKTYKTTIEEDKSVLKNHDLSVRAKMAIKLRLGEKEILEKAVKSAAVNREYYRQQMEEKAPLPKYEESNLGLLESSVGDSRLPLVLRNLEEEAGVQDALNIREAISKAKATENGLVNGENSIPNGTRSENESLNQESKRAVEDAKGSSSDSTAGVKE
# Sequence of UniProt Q9UKL0 (Q9UKL0 whole entry, looked up): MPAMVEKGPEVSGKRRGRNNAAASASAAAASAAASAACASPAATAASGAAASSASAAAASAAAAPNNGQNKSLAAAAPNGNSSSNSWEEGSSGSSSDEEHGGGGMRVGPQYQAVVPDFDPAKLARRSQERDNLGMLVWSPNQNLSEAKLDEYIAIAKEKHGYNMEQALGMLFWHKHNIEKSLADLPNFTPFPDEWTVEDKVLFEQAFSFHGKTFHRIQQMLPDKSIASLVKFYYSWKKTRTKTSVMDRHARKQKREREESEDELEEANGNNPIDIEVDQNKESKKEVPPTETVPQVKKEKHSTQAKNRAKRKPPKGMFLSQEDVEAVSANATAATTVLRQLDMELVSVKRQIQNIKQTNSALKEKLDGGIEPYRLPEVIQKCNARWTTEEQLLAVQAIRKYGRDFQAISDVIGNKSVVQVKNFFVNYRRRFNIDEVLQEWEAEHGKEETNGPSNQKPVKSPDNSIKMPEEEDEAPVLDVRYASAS
# Sequence of UniProt P51151 (P51151 whole entry, looked up): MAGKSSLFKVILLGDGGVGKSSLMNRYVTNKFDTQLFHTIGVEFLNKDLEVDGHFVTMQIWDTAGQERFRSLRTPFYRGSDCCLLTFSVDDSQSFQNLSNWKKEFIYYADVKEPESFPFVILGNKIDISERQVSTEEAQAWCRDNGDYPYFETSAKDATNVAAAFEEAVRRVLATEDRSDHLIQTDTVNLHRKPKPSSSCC
# Sequence of UniProt Q5PRF9 (Q5PRF9 whole entry, looked up): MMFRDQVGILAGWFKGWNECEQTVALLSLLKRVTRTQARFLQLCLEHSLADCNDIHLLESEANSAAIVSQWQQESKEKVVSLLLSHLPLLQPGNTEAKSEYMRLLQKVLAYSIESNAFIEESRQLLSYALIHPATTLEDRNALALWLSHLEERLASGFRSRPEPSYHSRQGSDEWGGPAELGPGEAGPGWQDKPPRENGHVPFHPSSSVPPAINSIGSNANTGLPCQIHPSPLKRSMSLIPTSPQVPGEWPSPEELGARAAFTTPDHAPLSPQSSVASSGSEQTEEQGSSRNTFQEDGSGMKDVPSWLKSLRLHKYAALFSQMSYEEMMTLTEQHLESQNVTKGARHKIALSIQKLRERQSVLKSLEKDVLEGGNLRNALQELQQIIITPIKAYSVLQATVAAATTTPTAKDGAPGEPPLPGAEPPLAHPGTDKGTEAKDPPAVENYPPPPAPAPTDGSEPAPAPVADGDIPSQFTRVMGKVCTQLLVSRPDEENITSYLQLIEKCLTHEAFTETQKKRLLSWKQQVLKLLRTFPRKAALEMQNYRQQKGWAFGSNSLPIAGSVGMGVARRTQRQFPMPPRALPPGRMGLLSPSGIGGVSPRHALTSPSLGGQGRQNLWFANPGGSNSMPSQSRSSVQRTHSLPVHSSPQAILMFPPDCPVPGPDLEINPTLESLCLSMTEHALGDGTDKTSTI
# Sequence of UniProt P78332 (P78332 whole entry, looked up): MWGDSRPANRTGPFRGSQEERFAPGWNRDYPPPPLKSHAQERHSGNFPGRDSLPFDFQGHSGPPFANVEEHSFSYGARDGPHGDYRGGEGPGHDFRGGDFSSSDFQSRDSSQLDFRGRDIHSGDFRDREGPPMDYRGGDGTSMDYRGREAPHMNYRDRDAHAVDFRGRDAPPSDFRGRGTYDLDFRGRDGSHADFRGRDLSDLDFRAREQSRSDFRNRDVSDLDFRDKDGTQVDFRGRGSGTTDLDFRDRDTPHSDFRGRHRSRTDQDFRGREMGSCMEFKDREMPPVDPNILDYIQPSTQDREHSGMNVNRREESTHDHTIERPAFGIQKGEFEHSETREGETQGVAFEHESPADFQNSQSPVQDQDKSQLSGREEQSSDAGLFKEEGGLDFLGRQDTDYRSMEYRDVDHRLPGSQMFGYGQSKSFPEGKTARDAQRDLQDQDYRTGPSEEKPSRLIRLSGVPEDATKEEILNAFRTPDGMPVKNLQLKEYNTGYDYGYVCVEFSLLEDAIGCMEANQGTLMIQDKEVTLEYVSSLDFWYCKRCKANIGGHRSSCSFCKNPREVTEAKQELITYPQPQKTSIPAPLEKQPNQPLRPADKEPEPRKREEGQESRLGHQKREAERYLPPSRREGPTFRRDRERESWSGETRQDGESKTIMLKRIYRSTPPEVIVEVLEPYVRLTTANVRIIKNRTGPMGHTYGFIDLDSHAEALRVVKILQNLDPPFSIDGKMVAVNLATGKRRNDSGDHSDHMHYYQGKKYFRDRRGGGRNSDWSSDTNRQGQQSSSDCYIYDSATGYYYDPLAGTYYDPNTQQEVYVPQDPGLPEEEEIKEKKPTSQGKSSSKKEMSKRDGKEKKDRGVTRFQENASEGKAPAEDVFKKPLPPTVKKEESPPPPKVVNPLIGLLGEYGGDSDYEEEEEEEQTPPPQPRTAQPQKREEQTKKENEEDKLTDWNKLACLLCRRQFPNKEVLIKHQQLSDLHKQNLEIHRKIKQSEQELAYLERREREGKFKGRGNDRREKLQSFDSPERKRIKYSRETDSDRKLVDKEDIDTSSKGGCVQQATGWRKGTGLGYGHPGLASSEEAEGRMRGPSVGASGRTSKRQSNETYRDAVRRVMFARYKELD
# Sequence of UniProt Q9BWJ5 (Q9BWJ5 whole entry, looked up): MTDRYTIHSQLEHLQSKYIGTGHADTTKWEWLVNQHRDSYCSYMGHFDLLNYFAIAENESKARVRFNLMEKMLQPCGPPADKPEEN
Target,log2 fold change [1],log2 fold change [2],log2 fold change [3],log2 fold change [4],log2 fold change [5]
RAB3D (UniProt O95716),0.023,-0.105,0.007,-0.082,0.201
SIK3 (UniProt H0Y4E8),,0.034,0.025,0.118,0.028
RPP25L (UniProt Q8N5L8),0.032,-0.018,0.026,0.143,0.033
SENP6 (UniProt Q9GZR1),0.023,0.014,0.048,0.022,0.056
RBMY1E (UniProt A6NEQ0),0.063,-0.02,,0.001,0.145
SAMD4B (UniProt Q5PRF9),0.107,-0.027,,0.039,0.058
RMDN2 isoform 2 (UniProt Q96LZ7),,,0.164,,
SDCBP isoform 2 (UniProt O00560),-0.08,,,0.169,
RPS19 (UniProt M0R2L9),,,,0.183,
SLBP (UniProt Q14493),-0.092,-0.056,0.042,0.059,0.034
RPS21 (UniProt P63220),-0.008,-0.047,0.028,0.017,0.02
RSF1 (UniProt Q96T23),-0.102,0.091,0.096,-0.061,-0.018
RNF26 (UniProt Q9BY78),0.005,,-0.104,,
SDC3 (UniProt O75056),,-0.012,0.071,-0.044,0.052
RPS3 (UniProt E9PJN9),,,,0.141,
RAB9A (UniProt P51151),0.024,0.088,0.065,-0.04,0.001
RBM6 (UniProt P78332),,-0.075,,0.012,0.076
RUNX1 isoform 8 (UniProt Q01196),-0.042,,0.025,,
RPS3A (UniProt D6R9B6),,,,0.248,
SF3B5 (UniProt Q9BWJ5),0.056,,-0.032,0.007,
S100A10 (UniProt P60903),0.651,0.061,,-0.127,-0.01
SETD3 (UniProt Q86TU7),-0.017,0.018,0.061,0.021,-0.005
SDHAF4 (UniProt Q5VUM1),0.053,0.16,,-0.025,0.073
RCOR1 (UniProt Q9UKL0),-0.113,0.021,0.114,0.006,0.856 (active)
